Results as given in paper PMC7862700, “An all-to-all approach to the identification of sequence-specific readers for epigenetic DNA modifications on cytosine”.

Columns and labels:
Assay in all cases: DAPPL (digital affinity profiling via proximity ligation, sequencing); 10 mM Tris-HCl pH 7.5, 50 mM NaCl, 1 mM DTT, 4% glycerol, room temperature, 30 min; GST-TFs on glutathione beads, 16-mer random dsDNA library, 0.1% formaldehyde crosslink after washing; high values mean tight binding
[1] = target: T1, FEV (Homo sapiens, UniProt Q99581 1-238); conditions: protein: recombinant; tags: N-terminal GST; dsDNA, one strand shown
T1 sequence: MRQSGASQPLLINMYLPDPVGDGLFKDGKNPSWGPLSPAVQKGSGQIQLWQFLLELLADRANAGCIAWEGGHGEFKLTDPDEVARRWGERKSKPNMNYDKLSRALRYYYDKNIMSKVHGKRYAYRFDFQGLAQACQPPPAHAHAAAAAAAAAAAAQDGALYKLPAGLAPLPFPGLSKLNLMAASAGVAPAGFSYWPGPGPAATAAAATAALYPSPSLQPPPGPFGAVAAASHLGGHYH
How it was run: (§1)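 A tag-only sample was pooled with DNA-barcoded human transcription factors that had been expressed in yeast as GST fusions and captured on glutathione beads. The pools were incubated for 30 min at room temperature with 200 nmole of a random double-stranded 16-mer DNA library in Tris/NaCl/DTT/glycerol buffer, then washed, crosslinked with 0.1% formaldehyde, proximity-ligated (BsaI/T4 ligase, 1 h, 37 °C), PCR-amplified and sequenced on an Illumina NextSeq500. Binding signal is each hexamer's read frequency for a factor divided by its frequency for the tag-only sample.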

[2] = target: ETV5 (Homo sapiens, UniProt P41161 1-510); conditions: protein: recombinant; tags: N-terminal GST; dsDNA, one strand shown
Chain of ETV5 (P41161 whole entry): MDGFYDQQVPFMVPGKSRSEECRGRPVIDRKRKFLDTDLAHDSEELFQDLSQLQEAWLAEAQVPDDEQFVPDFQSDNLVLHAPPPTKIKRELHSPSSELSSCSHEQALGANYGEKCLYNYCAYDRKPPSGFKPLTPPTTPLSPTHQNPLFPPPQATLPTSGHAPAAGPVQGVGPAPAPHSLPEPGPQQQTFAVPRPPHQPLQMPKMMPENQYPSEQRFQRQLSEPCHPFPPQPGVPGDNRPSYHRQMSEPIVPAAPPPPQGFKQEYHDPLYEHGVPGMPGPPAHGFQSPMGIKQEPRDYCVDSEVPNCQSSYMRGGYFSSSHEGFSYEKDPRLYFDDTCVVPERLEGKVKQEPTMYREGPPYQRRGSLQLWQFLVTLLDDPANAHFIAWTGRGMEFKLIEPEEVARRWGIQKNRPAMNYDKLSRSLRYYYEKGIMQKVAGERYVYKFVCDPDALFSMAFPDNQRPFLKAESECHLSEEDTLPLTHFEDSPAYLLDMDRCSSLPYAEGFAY
How it was run: as §1

[3] = target: HSF1 (Homo sapiens, UniProt Q00613 1-529); conditions: protein: recombinant; tags: N-terminal GST; chain copies: 3; dsDNA, one strand shown
Chain of HSF1 (Q00613 whole entry): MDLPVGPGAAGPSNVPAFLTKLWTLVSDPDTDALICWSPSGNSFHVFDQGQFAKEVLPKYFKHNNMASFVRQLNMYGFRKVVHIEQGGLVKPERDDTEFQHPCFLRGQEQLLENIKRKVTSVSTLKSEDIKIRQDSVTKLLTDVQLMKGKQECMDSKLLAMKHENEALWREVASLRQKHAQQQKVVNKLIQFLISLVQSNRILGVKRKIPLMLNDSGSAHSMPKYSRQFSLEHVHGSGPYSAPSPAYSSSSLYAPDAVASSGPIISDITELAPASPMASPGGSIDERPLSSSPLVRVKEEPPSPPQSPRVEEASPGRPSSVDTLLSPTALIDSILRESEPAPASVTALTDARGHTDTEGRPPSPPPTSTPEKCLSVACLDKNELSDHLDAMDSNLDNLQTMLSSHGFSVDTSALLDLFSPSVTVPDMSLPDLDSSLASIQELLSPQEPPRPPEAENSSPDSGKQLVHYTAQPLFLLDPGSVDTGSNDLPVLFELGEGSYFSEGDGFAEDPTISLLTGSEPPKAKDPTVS
How it was run: as §1

[4] = target: T2, SPIC (Homo sapiens, UniProt Q8N5J4 1-248); conditions: protein: recombinant; tags: N-terminal GST; dsDNA, one strand shown
T2 sequence: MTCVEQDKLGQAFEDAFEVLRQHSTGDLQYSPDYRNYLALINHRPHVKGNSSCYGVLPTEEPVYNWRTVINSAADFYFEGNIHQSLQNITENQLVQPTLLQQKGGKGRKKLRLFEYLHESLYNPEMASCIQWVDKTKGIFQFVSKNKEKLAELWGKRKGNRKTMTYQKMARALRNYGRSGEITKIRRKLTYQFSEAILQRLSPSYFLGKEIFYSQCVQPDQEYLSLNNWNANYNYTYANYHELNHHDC
How it was run: as §1

[5] = target: ELF4 (Homo sapiens, UniProt Q99607 1-663); conditions: protein: recombinant; tags: N-terminal GST; dsDNA, one strand shown
Chain of ELF4 (Q99607 whole entry): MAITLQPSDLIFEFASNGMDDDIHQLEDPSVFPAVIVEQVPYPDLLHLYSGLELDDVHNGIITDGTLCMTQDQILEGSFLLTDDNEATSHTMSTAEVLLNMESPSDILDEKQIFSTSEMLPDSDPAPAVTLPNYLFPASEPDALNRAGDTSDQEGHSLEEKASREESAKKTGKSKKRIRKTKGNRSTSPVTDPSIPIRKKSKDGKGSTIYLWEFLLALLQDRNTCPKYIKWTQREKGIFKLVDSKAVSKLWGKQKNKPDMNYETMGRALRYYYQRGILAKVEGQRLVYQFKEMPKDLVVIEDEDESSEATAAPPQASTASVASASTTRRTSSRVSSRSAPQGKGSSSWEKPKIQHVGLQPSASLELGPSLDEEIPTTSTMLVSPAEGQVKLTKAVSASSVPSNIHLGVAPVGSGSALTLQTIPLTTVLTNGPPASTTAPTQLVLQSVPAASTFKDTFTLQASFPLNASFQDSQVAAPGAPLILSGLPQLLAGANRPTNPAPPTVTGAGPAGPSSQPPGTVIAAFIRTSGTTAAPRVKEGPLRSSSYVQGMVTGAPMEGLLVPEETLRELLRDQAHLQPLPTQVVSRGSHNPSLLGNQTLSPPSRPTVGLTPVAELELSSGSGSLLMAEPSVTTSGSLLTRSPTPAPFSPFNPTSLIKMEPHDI
How it was run: as §1

[6] = target: T3, ELK4 (Homo sapiens, UniProt P28324-2 1-405); conditions: protein: recombinant; tags: N-terminal GST; dsDNA, one strand shown
T3 sequence: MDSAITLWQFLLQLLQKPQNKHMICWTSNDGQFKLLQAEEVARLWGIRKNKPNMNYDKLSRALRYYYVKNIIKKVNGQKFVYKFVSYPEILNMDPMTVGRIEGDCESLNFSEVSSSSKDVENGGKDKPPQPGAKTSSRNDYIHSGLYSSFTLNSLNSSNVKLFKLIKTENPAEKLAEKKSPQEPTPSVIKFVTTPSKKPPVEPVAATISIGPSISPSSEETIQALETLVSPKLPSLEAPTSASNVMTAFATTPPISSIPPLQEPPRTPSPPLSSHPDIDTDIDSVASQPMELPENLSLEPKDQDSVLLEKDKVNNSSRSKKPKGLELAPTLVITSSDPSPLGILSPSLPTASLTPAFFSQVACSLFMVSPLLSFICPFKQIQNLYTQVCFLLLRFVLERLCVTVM
How it was run: as §1

[7] = target: T4, ETV2 (Homo sapiens, UniProt O00321 1-342); conditions: protein: recombinant; tags: N-terminal GST; dsDNA, one strand shown
T4 sequence: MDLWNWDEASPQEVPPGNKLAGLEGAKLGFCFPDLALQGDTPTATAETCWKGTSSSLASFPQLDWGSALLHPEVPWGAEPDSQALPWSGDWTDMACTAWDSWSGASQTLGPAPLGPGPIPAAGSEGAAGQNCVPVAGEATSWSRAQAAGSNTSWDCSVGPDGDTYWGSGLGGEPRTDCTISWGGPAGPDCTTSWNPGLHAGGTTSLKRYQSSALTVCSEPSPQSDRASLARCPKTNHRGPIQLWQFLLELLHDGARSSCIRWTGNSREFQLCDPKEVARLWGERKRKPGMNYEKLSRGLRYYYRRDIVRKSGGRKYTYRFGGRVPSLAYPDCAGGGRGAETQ
How it was run: as §1

[8] = target: T5, ELF3 (Homo sapiens, UniProt P78545 1-371); conditions: protein: recombinant; tags: N-terminal GST; dsDNA, one strand shown
T5 sequence: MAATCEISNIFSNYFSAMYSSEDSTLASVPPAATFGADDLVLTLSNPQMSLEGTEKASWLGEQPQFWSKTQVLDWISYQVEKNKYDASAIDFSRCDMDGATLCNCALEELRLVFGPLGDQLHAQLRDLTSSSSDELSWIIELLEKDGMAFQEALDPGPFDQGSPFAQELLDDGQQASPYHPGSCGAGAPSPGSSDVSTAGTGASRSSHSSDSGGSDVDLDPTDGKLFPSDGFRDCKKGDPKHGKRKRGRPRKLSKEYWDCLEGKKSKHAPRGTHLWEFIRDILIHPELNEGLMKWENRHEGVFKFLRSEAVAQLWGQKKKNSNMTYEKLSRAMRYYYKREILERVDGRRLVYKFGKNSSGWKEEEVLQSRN
How it was run: as §1

[9] = target: CRX (Homo sapiens, UniProt O43186 1-299); conditions: protein: recombinant; tags: N-terminal GST; dsDNA, one strand shown
Chain of CRX (O43186 whole entry): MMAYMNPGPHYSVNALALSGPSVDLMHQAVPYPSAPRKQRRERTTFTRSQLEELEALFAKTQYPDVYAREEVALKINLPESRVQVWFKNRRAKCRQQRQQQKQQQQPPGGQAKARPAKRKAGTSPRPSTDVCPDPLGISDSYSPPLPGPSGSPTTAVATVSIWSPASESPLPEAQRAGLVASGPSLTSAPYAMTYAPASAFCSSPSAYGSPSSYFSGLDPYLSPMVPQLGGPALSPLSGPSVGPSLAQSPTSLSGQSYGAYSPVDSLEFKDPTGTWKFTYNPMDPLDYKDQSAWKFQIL
How it was run: as §1

[10] = target: ETV1 (Homo sapiens, UniProt P50549 1-477); conditions: protein: recombinant; tags: N-terminal GST; dsDNA, one strand shown
Chain of ETV1 (P50549 whole entry): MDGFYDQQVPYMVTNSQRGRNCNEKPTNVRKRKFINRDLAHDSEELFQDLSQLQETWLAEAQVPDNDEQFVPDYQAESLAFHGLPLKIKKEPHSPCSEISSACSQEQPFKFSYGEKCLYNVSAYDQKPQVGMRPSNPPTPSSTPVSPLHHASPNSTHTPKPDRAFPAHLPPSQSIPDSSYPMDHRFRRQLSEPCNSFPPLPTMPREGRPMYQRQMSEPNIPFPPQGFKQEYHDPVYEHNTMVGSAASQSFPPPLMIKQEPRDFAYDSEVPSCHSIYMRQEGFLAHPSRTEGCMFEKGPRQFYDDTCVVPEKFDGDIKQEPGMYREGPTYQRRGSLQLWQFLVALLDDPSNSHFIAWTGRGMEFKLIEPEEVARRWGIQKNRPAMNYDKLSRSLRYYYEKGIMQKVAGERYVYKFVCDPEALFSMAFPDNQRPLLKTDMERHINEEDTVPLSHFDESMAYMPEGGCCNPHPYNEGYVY
How it was run: as §1

[11] = target: T6, ERF (Homo sapiens, UniProt P50548 1-548); conditions: protein: recombinant; tags: N-terminal GST; dsDNA, one strand shown
T6 sequence: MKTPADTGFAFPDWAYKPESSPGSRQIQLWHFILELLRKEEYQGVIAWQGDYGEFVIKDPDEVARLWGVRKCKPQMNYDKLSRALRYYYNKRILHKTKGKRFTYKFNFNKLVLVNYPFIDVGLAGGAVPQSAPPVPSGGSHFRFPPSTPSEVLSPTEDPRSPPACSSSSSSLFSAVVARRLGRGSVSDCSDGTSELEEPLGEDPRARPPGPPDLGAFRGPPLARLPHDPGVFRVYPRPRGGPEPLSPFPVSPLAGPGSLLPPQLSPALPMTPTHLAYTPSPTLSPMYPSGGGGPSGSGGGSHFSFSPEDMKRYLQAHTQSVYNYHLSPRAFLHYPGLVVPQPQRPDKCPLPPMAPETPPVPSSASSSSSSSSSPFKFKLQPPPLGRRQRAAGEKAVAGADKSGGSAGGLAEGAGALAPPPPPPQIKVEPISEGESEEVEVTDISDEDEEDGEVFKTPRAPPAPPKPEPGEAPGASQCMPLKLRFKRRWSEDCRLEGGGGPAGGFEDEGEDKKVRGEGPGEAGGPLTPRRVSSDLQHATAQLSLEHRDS
How it was run: as §1

[12] = target: T7, ETV3L (Homo sapiens, UniProt Q6ZN32 1-361); conditions: protein: recombinant; tags: N-terminal GST; dsDNA, one strand shown
T7 sequence: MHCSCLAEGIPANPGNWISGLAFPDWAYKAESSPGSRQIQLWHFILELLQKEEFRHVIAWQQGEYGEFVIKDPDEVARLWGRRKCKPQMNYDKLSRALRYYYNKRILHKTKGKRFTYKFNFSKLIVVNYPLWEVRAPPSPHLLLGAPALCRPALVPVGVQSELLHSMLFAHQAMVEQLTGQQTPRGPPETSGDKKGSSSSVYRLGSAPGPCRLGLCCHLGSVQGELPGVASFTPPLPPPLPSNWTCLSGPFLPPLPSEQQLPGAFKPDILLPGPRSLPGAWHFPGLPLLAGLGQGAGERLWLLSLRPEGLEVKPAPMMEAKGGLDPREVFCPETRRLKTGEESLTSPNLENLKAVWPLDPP
How it was run: as §1

[13] = target: T8, ETS2 (Homo sapiens, UniProt P15036 1-469); conditions: protein: recombinant; tags: N-terminal GST; dsDNA, one strand shown
T8 sequence: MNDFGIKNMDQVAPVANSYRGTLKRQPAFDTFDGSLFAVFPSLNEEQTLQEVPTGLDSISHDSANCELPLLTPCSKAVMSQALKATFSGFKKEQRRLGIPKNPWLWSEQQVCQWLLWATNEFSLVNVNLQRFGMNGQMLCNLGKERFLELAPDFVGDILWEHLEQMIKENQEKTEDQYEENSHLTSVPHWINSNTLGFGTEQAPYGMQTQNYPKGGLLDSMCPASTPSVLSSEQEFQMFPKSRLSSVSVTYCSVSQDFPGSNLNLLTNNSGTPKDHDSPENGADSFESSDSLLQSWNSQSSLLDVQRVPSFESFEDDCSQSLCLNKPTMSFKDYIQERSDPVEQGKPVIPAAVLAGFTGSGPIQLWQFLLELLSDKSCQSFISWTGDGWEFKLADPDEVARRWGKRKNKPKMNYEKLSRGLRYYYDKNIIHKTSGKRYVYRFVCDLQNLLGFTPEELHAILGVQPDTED
How it was run: as §1

[14] = target: T9, SPDEF (Homo sapiens, UniProt O95238 1-335); conditions: protein: recombinant; tags: N-terminal GST; dsDNA, one strand shown
T9 sequence: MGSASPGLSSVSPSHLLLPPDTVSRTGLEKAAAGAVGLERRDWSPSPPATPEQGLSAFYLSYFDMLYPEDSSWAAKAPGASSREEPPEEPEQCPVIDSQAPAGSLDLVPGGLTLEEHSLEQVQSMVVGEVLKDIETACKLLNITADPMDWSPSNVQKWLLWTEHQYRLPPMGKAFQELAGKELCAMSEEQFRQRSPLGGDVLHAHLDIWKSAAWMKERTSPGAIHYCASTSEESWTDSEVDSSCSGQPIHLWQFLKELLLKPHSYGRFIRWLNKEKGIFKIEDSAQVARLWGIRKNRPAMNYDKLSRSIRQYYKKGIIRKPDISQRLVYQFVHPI
How it was run: as §1

[15] = target: T10, ETV7 (Homo sapiens, UniProt Q9Y603 1-341); conditions: protein: recombinant; tags: N-terminal GST; dsDNA, one strand shown
T10 sequence: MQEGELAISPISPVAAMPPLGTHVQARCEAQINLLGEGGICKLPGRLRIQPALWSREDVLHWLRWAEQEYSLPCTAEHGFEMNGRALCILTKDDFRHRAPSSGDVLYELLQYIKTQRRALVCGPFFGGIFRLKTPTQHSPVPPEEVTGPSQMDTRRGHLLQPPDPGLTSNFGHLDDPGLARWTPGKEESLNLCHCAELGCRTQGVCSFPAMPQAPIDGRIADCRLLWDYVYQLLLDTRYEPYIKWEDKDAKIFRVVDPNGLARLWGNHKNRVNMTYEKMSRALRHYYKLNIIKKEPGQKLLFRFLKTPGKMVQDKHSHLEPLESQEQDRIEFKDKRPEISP
How it was run: as §1

[16] = target: T11, ELF5 (Homo sapiens, UniProt Q9UKW6-2 1-255); conditions: protein: recombinant; tags: N-terminal GST; dsDNA, one strand shown
T11 sequence: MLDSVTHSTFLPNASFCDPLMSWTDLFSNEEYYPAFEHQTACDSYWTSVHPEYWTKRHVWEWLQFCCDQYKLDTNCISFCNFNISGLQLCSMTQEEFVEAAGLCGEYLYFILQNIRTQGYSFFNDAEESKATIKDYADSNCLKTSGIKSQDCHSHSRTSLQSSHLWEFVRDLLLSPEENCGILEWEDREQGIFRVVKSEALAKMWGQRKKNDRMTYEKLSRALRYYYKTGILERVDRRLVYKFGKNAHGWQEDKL
How it was run: as §1

[17] = target: T12, ETV3 (Homo sapiens, UniProt P41162-2 1-143); conditions: protein: recombinant; tags: N-terminal GST; dsDNA, one strand shown
T12 sequence: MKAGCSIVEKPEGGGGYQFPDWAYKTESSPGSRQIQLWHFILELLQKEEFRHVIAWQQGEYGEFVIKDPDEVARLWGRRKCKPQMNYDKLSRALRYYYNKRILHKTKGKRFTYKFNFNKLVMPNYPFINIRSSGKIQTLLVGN
How it was run: as §1

[18] = target: ETV6 (Homo sapiens, UniProt P41212 1-452); conditions: protein: recombinant; tags: N-terminal GST; dsDNA, one strand shown
Chain of ETV6 (P41212 whole entry): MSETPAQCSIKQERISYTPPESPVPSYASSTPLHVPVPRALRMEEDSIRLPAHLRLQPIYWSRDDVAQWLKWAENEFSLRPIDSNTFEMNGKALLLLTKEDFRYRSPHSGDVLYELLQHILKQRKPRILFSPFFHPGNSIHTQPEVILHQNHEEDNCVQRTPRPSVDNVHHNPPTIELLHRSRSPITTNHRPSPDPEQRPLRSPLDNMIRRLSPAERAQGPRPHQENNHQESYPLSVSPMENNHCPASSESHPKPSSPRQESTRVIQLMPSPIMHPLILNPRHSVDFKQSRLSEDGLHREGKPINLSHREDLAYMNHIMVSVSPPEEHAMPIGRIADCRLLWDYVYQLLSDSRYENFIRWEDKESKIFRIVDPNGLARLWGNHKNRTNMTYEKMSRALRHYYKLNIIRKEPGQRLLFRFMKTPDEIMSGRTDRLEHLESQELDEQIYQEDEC
How it was run: as §1

## TTTGGA
[1]
  binding signal: 1.2 fold enrichment (6-mer frequency, TF over GST control)
[2]
  binding signal: 1.21 fold enrichment (6-mer frequency, TF over GST control)
[3]
  binding signal: 1.48 fold enrichment (6-mer frequency, TF over GST control)
[4]
  binding signal: 1.28 fold enrichment (6-mer frequency, TF over GST control)
[5]
  binding signal: 1.12 fold enrichment (6-mer frequency, TF over GST control)
[6]
  binding signal: 1.14 fold enrichment (6-mer frequency, TF over GST control)
[7]
  binding signal: 1.22 fold enrichment (6-mer frequency, TF over GST control)
[8]
  binding signal: 1.13 fold enrichment (6-mer frequency, TF over GST control)
[9]
  binding signal: 1.48 fold enrichment (6-mer frequency, TF over GST control)
[10]
  binding signal: 1.24 fold enrichment (6-mer frequency, TF over GST control)
[11]
  binding signal: 1.2 fold enrichment (6-mer frequency, TF over GST control)
[12]
  binding signal: 1.21 fold enrichment (6-mer frequency, TF over GST control)
[13]
  binding signal: 1.19 fold enrichment (6-mer frequency, TF over GST control)
[14]
  binding signal: 1.23 fold enrichment (6-mer frequency, TF over GST control)
[15]
  binding signal: 1.3 fold enrichment (6-mer frequency, TF over GST control)
[16]
  binding signal: 1.15 fold enrichment (6-mer frequency, TF over GST control)
[17]
  binding signal: 1.19 fold enrichment (6-mer frequency, TF over GST control)
[18]
  binding signal: 1.15 fold enrichment (6-mer frequency, TF over GST control)
